The panel holds about 83,000 compounds, 20% with a hit somewhere; the sample as a whole holds those more often.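 A percent growth of 40 corresponds to 60% growth inhibition; 0 means no net growth; -100 means all cells died. Active threshold: below 10.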 A number with no mark means an inactive call. Calls of active or inactive are those of the source.

Some test systems named below: T-47D breast; BT-549 breast; MDA-MB-435 melanoma; SW-620 colon; MCF7 breast; HCT-116 colon; HCC-2998 colon; KM12 colon.
What all share (assay): NCI-60 one-dose screen, 48 h (100 = growth as untreated, 0 = no growth, -100 = all killed)
Holding throughout (details): 10 µM unless noted

With `COc1ccc2cc(-c3ccnc4c(N=Nc5ccc(Cl)cc5)c(N)nn34)ccc2c1`, the growth in the assay on T-47D breast was 94.5%; with BT-549 breast it was 99.9%; in the assay on MDA-MB-435 melanoma it was 105%; in the assay on SW-620 colon, 101%; with MCF7 breast, 97.3%; with HCT-116 colon, 99.7%. Further, the growth in the assay with HCC-2998 colon is 97.6%; in the assay with KM12 colon it was 103%.
Take `CCN1C(=O)N(CC)C2C1NC(=S)N2/N=C/c1ccc(C(F)(F)F)cc1` (configuration not stated): the growth in the assay with T-47D breast is 74.7%; in the assay on BT-549 breast it was 71%; with MDA-MB-435 melanoma, 4.45% (active); in the assay on SW-620 colon, 55.3%; in the assay on MCF7 breast, 33.2%; in the assay with HCT-116 colon, 54.9%. In addition, the figures for the growth in the assay with HCC-2998 colon and in the assay with KM12 colon were 74% and 56%, respectively.
Regarding `O=C1/C(=C/c2ccc(F)cc2)CN(C(=O)C(Cl)Cl)C/C1=C\c1ccc(F)cc1`, the growth in the assay on T-47D breast is -22.4% (active); in the assay with BT-549 breast, -80.1% (active); in the assay on MDA-MB-435 melanoma it was -93.7% (active); in the assay with SW-620 colon, -73.1% (active); with MCF7 breast it was -60.9% (active); in the assay with HCT-116 colon it was -92.8% (active). Besides, the growth with HCC-2998 colon was -89.3% (active); in the assay with KM12 colon it was -66.3% (active).
As for `CCC1S/C(=N\N=C(\C)c2cc3cc(Cl)ccc3o2)N(c2ccccc2)C1=O` (configuration not stated), the growth was 88.5% with T-47D breast; 119% in the assay on BT-549 breast; 96.4% with MDA-MB-435 melanoma; 90% in the assay on SW-620 colon; 100% in the assay with MCF7 breast; 84.2% in the assay with HCT-116 colon. For the same molecule, the growth with HCC-2998 colon is 83.2%; with KM12 colon, 91.6%.
`COc1ccc2nc(Cl)c(/C=C3\CC(c4ccccc4)=NN(c4ccccc4)C3=O)cc2c1`: the growth with T-47D breast is 73.1%; with BT-549 breast, 43.3%; in the assay on MDA-MB-435 melanoma, 90.3%; in the assay on SW-620 colon it was 88.7%; in the assay on MCF7 breast it was 82%; in the assay on HCT-116 colon, 54.1%. For the same molecule, the figures for the growth in the assay with HCC-2998 colon and in the assay on KM12 colon were 85% and 90.3%, respectively.
Consider `Nc1ccc(-c2csc(-n3[nH]c(=O)ccc3=O)n2)cc1`, for which the growth was 98.5% in the assay with T-47D breast; 92% with BT-549 breast; 103% with MDA-MB-435 melanoma; 104% in the assay with SW-620 colon; 86.6% with MCF7 breast; 94% in the assay with HCT-116 colon. The growth in the assay on HCC-2998 colon is 112%; in the assay with KM12 colon it was 104%.
Take `CC(=O)ON1CCCC(P(=O)(OCCSC(=O)C(C)(C)C)OCCSC(=O)C(C)(C)C)C1=O` (configuration not stated): the growth in the assay with T-47D breast was 14.8%; in the assay with BT-549 breast it was 30.9%; in the assay with MDA-MB-435 melanoma, 48.5%; with SW-620 colon it was 30.9%; with MCF7 breast, 13.9%; in the assay with HCT-116 colon it was 10.5%. Moreover, the growth with HCC-2998 colon is 11%; in the assay on KM12 colon it was 5.16% (active).
Turning to `O=c1c2c3c(sc2n2c(-c4cc(-c5ccccc5)no4)nnc2n1Cc1ccccc1)CCCC3`, the growth with T-47D breast is 53.3%; with BT-549 breast, 91.9%; in the assay on MDA-MB-435 melanoma, 106%; in the assay on SW-620 colon it was 106%; in the assay with MCF7 breast it was 97.1%; with HCT-116 colon, 81.6%. Moreover, the growth in the assay with HCC-2998 colon was 101%; with KM12 colon it was 95.5%.
On to `C=C(C)[C@@H]1CC[C@]2(COC(C)=O)CC[C@]3(C)[C@H](CC[C@@H]4[C@@]5(C)CCCN(C(C)=O)C(C)(C)[C@@H]5CC[C@]43C)[C@@H]12`, for which the growth was 10.9% with T-47D breast; 88.6% in the assay on BT-549 breast; 4.85% (active) with MDA-MB-435 melanoma; -53.9% (active) in the assay with SW-620 colon; 19.7% in the assay with MCF7 breast; -35.7% (active) with HCT-116 colon. The values for the growth with HCC-2998 colon and with KM12 colon were -28.8% (active) and 5.81% (active), respectively.
Take `Cn1ccc(=O)nc1`: the growth is 99.1% with T-47D breast; 110% in the assay on BT-549 breast; 106% in the assay with MDA-MB-435 melanoma; 53.5% in the assay on SW-620 colon; 52.2% in the assay on MCF7 breast; 60.6% in the assay on HCT-116 colon. Also, the growth in the assay on HCC-2998 colon is 96.8%; in the assay with KM12 colon it was 95%.
`N#CSc1c[nH]c2cccc(/C=C/C(=O)/C=C(O)/C=C/c3cccc4[nH]cc(SC#N)c34)c12`: the growth was -10.5% (active) in the assay on T-47D breast; -23.7% (active) in the assay on BT-549 breast; -83.8% (active) in the assay on MDA-MB-435 melanoma; -43% (active) in the assay with SW-620 colon; -41.6% (active) in the assay with MCF7 breast; -92% (active) in the assay on HCT-116 colon. Further, the values for the growth in the assay on HCC-2998 colon and with KM12 colon were -57.8% (active) and -16.9% (active), respectively.
In the case of `C=Cc1cnc(Nc2ccc(OC)cc2)nc1NCCCNC(=O)C1CCC1`, the growth was 66.8% with T-47D breast; 26.4% in the assay on BT-549 breast; 70.3% in the assay with MDA-MB-435 melanoma; 47.5% with SW-620 colon; 53.6% in the assay on MCF7 breast; 21.5% in the assay with HCT-116 colon. In addition, the figures for the growth in the assay on HCC-2998 colon and with KM12 colon were 78.8% and 39.1%, respectively.
Regarding `C/C(=N\O)[C@@H]1CC[C@]2(CO)CC[C@]3(C)[C@H](CC[C@@H]4[C@@]5(C)CCCNC(C)(C)[C@@H]5CC[C@]43C)[C@@H]12`, the growth in the assay with T-47D breast is 72.5%; in the assay with BT-549 breast, 90.5%; in the assay with MDA-MB-435 melanoma it was 79.5%; with SW-620 colon it was 88.5%; with MCF7 breast, 50.9%; in the assay with HCT-116 colon it was 76.5%. In addition, the growth is 103% with HCC-2998 colon and 83.6% in the assay with KM12 colon.
As for `C=C(CNCCc1ccc(O)cc1)[C@@H]1CC[C@]2(CO)CC[C@]3(C)[C@H](CC[C@@H]4[C@@]5(C)CCC(=O)C(C)(C)[C@@H]5CC[C@]43C)[C@@H]12`, the growth in the assay with T-47D breast is 42.2%; in the assay with BT-549 breast, 79.5%; in the assay with MDA-MB-435 melanoma, 2.13% (active); in the assay with SW-620 colon, -49.8% (active); in the assay with MCF7 breast, -1.07% (active); in the assay with HCT-116 colon, -86.1% (active). For the same molecule, the values for the growth with HCC-2998 colon and in the assay with KM12 colon were 17.3% and 1.19% (active), respectively.

Source of the values: PubChem BioAssay (NCI).
